Assay results taken from the supplement of paper PMC11732987, “Enantioselective OTUD7B fragment discovery through chemoproteomics screening and high-throughput optimisation” (Communications Chemistry, 2025).

What was measured:
Experiment in all cases: log2 ratio of Biotin-Ahx-Ub-VS probe labelling (fragment/DMSO); higher = less target engagement (more negative = stronger competition), active = hit call of the paper (q ≤ 0.05, log2 ratio ≤ -1)
Conditions in all cases: compound concentration: 200 uM; treatment time: 3 h
USP19 = target: T1, USP19 (UniProt O94966)
T1 sequence (whole entry): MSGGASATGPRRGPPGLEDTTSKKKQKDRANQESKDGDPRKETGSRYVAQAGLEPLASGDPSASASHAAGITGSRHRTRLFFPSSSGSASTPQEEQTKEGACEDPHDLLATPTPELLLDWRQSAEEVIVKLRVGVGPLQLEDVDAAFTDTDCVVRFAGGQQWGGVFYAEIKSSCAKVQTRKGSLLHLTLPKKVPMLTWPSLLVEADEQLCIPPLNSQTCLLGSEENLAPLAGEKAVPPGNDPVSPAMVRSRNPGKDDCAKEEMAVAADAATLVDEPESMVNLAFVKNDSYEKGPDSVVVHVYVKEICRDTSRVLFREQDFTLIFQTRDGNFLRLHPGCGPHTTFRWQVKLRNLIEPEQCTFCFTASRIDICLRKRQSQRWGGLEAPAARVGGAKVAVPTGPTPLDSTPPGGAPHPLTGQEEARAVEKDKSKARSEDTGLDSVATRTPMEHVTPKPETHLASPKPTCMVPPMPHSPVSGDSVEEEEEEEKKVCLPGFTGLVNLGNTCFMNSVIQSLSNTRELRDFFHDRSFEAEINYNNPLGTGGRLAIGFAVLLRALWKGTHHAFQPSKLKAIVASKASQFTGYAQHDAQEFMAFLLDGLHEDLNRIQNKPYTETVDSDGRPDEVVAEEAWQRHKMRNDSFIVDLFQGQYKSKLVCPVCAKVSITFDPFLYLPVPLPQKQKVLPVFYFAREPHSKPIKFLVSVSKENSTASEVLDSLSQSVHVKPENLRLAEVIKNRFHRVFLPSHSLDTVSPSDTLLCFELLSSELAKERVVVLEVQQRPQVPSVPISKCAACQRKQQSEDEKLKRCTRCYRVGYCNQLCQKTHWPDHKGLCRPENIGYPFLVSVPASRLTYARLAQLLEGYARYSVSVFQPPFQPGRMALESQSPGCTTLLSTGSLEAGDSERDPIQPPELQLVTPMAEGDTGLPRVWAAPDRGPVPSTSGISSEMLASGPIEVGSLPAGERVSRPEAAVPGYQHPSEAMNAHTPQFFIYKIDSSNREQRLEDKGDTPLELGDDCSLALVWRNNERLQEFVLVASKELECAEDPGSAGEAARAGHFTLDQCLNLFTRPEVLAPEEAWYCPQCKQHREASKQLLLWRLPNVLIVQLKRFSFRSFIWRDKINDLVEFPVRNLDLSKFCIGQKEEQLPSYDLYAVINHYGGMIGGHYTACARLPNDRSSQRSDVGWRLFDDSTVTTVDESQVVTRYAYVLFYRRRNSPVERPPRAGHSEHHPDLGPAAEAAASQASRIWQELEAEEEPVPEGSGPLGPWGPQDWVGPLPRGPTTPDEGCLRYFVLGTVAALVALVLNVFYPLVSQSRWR
How it was run: (§1)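 Triplicate samples of HEK293T lysate, 495 µg each, received fragment at 200 µM or vehicle for 3 h, followed by Biotin-Ahx-Ub-VS (0.5 µM final) for 1 h. After NeutrAvidin enrichment of labelled DUBs and LysC/trypsin digestion, peptides were run by diaPASEF LC-MS/MS. The values are average log2 fragment/vehicle ratios from global-median-normalised Spectronaut label-free quantities, tested by unpaired t-test on proteins having ≥2 unique peptides.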

USP24 = USP24 (UniProt Q9UPU5)
Chain of USP24 (Q9UPU5 whole entry): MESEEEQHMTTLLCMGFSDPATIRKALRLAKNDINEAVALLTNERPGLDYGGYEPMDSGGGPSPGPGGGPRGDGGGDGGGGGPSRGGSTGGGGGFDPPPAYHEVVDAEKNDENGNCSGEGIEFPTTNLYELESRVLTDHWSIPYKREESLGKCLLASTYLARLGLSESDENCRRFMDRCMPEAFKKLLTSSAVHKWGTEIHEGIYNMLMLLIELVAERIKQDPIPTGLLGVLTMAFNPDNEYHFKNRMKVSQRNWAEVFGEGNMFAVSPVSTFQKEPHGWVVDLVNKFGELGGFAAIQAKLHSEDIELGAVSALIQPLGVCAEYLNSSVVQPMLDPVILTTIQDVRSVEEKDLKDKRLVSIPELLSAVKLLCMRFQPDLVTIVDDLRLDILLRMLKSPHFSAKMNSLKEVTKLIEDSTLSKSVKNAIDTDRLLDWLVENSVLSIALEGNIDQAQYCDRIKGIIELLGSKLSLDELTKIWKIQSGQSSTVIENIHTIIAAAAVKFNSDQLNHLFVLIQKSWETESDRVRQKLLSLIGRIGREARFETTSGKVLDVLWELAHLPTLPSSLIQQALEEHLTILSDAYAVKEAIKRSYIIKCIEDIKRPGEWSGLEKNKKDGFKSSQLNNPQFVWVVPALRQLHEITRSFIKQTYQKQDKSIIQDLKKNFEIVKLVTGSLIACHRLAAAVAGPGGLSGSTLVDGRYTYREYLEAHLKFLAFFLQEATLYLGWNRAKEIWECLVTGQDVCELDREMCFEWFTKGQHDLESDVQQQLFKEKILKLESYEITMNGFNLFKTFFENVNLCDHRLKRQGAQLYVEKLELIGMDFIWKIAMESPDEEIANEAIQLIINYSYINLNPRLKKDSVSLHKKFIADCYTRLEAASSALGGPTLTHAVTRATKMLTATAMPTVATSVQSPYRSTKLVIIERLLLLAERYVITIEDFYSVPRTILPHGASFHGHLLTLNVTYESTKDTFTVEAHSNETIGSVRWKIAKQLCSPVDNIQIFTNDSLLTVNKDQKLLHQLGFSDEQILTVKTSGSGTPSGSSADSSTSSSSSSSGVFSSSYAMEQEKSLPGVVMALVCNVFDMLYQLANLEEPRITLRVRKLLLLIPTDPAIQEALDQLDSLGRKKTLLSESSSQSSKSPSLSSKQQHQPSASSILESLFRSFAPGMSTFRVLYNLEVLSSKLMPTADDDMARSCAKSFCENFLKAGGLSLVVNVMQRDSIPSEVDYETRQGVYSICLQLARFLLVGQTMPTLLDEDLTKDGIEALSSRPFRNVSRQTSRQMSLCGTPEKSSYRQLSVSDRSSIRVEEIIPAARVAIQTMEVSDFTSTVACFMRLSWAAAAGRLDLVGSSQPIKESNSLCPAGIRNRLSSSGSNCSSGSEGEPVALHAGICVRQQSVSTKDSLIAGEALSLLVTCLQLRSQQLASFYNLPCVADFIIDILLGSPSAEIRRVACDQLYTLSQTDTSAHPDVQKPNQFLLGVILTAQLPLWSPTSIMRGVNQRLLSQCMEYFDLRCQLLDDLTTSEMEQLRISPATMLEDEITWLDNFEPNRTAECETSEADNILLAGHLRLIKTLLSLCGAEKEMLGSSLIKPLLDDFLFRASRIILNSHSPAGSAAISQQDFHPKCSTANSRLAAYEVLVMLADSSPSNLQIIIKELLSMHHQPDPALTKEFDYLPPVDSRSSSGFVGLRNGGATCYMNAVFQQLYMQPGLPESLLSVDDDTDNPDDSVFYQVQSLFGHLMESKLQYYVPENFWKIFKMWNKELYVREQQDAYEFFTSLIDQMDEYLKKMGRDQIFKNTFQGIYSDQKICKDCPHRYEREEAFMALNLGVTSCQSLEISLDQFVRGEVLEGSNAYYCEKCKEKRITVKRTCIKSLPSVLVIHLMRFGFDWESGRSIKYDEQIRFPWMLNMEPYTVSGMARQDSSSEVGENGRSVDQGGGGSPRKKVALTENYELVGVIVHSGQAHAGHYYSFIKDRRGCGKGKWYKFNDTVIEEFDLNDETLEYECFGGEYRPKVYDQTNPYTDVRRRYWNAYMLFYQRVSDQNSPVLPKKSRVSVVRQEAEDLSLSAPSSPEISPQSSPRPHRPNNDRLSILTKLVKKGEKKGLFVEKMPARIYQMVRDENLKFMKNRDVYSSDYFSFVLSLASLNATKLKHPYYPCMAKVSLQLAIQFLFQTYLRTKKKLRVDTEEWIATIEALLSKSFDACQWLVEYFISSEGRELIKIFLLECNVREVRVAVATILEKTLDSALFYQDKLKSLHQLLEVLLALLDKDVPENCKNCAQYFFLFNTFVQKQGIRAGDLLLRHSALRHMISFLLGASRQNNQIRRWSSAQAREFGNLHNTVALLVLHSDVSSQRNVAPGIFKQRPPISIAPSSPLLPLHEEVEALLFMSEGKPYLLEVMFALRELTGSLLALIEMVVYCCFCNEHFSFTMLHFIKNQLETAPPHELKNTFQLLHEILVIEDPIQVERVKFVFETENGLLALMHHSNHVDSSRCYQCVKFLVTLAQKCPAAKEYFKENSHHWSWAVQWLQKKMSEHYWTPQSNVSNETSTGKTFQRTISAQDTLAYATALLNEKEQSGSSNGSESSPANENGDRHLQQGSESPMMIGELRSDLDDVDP
How it was run: as §1

USP25 = target: T2, USP25 (UniProt Q9UHP3)
T2 sequence (whole entry): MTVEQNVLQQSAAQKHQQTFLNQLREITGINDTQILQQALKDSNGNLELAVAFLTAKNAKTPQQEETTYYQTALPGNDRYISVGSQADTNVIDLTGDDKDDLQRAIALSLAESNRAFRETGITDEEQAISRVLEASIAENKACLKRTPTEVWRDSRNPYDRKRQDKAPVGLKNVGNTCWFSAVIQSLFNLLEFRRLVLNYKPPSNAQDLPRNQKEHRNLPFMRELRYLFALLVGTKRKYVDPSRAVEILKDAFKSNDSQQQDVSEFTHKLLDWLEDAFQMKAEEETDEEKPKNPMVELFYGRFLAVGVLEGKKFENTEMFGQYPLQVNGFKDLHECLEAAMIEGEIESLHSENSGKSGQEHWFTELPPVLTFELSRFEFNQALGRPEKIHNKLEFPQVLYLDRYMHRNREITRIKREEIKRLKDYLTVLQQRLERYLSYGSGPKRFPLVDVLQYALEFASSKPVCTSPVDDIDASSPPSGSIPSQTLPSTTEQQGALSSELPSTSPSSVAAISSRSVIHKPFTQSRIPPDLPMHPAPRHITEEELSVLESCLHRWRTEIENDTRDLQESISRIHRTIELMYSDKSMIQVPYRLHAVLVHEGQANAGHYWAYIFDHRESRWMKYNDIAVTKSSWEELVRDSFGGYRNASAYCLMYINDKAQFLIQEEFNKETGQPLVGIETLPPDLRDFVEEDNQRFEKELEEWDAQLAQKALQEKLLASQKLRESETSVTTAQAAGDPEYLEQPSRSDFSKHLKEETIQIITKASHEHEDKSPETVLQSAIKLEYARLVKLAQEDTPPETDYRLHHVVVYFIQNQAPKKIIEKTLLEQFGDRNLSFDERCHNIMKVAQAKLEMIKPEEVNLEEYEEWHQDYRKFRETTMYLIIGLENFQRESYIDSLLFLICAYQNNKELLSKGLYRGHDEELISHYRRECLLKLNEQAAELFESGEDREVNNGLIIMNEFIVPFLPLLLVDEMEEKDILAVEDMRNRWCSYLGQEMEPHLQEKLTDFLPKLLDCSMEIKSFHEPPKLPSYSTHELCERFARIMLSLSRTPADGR
How it was run: as §1

USP28 = target: T3, USP28 (UniProt Q96RU2)
T3 sequence (whole entry): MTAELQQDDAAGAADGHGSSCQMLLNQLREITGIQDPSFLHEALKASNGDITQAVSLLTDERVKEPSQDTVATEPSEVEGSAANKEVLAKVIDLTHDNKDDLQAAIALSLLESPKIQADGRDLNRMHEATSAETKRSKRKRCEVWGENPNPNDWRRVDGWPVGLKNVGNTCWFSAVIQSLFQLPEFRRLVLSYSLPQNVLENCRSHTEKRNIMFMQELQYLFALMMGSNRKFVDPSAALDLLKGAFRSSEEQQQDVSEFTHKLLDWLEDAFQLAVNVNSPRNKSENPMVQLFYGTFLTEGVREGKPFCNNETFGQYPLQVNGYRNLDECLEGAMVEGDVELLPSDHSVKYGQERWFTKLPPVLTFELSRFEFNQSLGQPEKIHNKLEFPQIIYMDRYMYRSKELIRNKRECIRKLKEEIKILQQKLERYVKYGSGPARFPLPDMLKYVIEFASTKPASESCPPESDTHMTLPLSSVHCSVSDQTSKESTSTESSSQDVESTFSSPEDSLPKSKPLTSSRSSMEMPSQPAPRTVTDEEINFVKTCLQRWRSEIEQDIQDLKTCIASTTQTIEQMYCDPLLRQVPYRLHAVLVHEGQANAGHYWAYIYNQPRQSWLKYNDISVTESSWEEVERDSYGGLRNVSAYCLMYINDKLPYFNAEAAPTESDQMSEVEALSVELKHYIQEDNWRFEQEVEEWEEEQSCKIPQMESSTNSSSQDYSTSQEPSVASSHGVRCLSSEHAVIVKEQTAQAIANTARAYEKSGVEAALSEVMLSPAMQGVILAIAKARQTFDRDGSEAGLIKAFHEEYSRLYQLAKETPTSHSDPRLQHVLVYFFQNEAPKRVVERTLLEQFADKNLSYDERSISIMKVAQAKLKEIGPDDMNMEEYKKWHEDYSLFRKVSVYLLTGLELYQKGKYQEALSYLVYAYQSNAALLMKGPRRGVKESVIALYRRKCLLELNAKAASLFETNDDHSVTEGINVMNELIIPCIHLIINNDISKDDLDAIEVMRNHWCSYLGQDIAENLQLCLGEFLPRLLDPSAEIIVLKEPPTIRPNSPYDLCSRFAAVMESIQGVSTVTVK
How it was run: as §1

Measured: log2 ratio of Biotin-Ahx-Ub-VS probe labelling

CCN1C(=O)C2CN(C(=O)CCl)CCN2C1=O (centres undefined)
inactive: USP19 -0.175 | USP24 -0.0184 | USP25 -0.141 | USP28 -0.324
